PubChem BioAssay AID2284323 (EPA ToxCast)
Several values for one entry are separate records, joined by “and”; a condition that tells them apart may be missing. Identical values can stand only once. Activity calls are given as the source filed them. The calls were made as follows: active = hit-call score of the fitted dose curve at least 0.9, where 1 is the maximum; inactive = score below 0.9.

system: NCBI gene 447152; test: CCTE_GLTED_xIYD: CCTE's Xenopus Iodotyrosine Deiodinase (xIYD) Inhibition Assay, Great Lakes Toxicology and Ecology Division (GLTED) Lab
Method: CCTE_GLTED_xIYD is a cell-free, single-readout assay that uses Xenopus (frog) iodotyrosine deiodinase (xIYD) enzyme from liver microsomes. Assay is based on iodide release measured by the Sandell-Kolthoff method and is run in 96-well plate format with assay plates run in triplicate (n=3) with measurements taken at 3 hours after chemical dosing. Platewise-normalization was used based on positive control (3-Nitro-L-tyrosine, MNT) and negative/solvent controls (DMSO, NaOH).CCTE_GLTED_xIYD is the assay component measured from the CCTE_GLTED_xIYD assay. It measures substrate involved in regulation of catalytic activity using spectrophotometry. The assay measures the deiodination activity of Xenopus (frog) IYD on the substrate monoiodotyrosine (MIT). After 3h incubation of substrate, enzyme, and test chemical, the components are applied to a 96-well Dowex column. Free iodide is not retained by the column and is separated from interfering assay components. The free iodide is measured by the Sandell-Kolthoff reaction in which the rate of reduction of cerium (Ce+4 to Ce+3) by arsenic (As+3 to As+5) is increased by the presence of iodide. This is observed as the loss of yellow color in the reaction and the quantified by the change in absorbance at 420 nm. The change in reaction rate is proportional to the amount of iodide present.Data from the assay component CCTE_GLTED_xIYD was analyzed at the assay endpoint CCTE_GLTED_xIYD in the positive analysis fitting direction relative to DMSO as the negative control and baseline of activity. Using a type of enzyme reporter, loss-of-signal activity can be used to understand iodotyrosine deiodinase activity. To generalize the intended target to other relatable targets, this assay endpoint is annotated to the 'dehalogenase' intended target family, where the subfamily is 'iodotyrosine deiodinase'.
Human transthyretin (TTR) assay, developed at Great Lakes Toxicology and Ecology Division (GLTED) within the EPA's Center for Computational Toxicology and Exposure (CCTE), is designed to test the chemicals' ability to displace T4 from the TTR protein. TTR (0.125uM) is incubated in presence of test chemical for 2 hours during which disrupting chemicals displace ANSA from the TTR protein. Results read fluorescence at 380 excitation and 475 emission.

SMILES	AC50
O=C(O)C(F)(F)C(F)(F)C(F)(F)C(F)(F)C(F)(F)C(F)(F)C(F)(F)C(F)(F)C(F)(F)F	73.7 µM (active)
O=C(O)C(F)(F)C(F)(F)C(F)(F)C(F)(F)C(F)(F)C(F)(F)C(F)(F)C(F)(F)C(F)(F)C(F)(F)F	35.9 µM (active)
O=C(O)C(F)(F)C(F)(F)C(F)(F)C(F)(F)C(F)(F)C(F)(F)C(F)(F)C(F)(F)F	39.2 µM (active)
O=S(=O)(O)C(F)(F)C(F)(F)C(F)(F)C(F)(F)C(F)(F)C(F)(F)C(F)(F)C(F)(F)F	36.4 µM (active) and 27.5 µM (active)
NS(=O)(=O)C(F)(F)C(F)(F)C(F)(F)C(F)(F)C(F)(F)C(F)(F)C(F)(F)C(F)(F)F	61.2 µM (active)
